This is an account of results in PubChem BioAssay (NCI).

The panel holds about 83,000 compounds, 20% with a hit somewhere; the sample as a whole holds those more often.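 Cell lines were cultured in 96-well plates, exposed to a single compound concentration, and assessed for percent growth 48 hours later.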 The source made the active and inactive calls.

The subject of this assay is HOP-92 NSCLC. Nature of the assay: NCI-60 one-dose screen, 48 h (100 = growth as untreated, 0 = no growth, -100 = all killed). The settings on record: 10 µM unless noted. Here is the method: Growth inhibition of the HOP-92 human Non-Small Cell Lung tumor cell line is measured as a screen for anti-cancer activity. Cells are grown in 96 well plates and exposed to the test compound for 48 hours. Compounds are tested at a single concentration, which is 10^-5 M for most compounds. The reported endpoint is percent growth (GI% or GIPRCNT), where numbers from 0 - 100% represent growth inhibition, and numbers from -100% - 0 represent cell death. For example, a value of 40 represents 60% growth inhibition. A value of 0 means no net growth occurred over the course of the experiment. A value of -40 indicates 40% of cells at the beginning of the experiment died by the end of the experiment. A value of -100 means all cells are dead at the end of the experiment.
NCI-60 Human Tumor Cell Lines Screen was performed using the standard one-dose NCI protocol, which is described in more detail at https://dtp.cancer.gov/discovery_development/nci-60/default.htm.
Compounds with GIPRCNT values below 10 were considered active. Activity score was based on GIPRCNT using the following formula: […]
Score is 0 for GIPRCNT values of 100 or above, 50 for GIPRCNT values of 0, and 100 for GIPRCNT values of -100.
On to `CC(C)=CCC[C@@H](C)[C@H]1CC[C@@]2(C)C3=C(CC[C@]12C)[C@@]1(C)CC[C@H](O)C(C)(C)[C@@H]1CC3`, for which the growth was 97.8% (inactive).

As for `O=[N+]([O-])c1ccc(-c2nc(N(CCO)CCO)c3ccccc3n2)o1`, the growth is -44.8% (active).

`N#Cc1ccc(OC(=O)Nc2cc(Cl)cc(Cl)c2)cc1`: the growth was -35.9% [100 µM] (active).

As to `COC(=O)C1(CC(C)=O)NC(=S)NC(=O)C1C#N` (stereo not given), the growth was 102% (inactive).

With `COc1cc(OC)c2cc(C(=O)c3ccc(C#N)cc3)c(=O)oc2c1`, the growth is 107% (inactive).

As for `C=CCC(O)C=C` (stereo not given), the growth was 109% (inactive).

Take `Cc1cc2c3ccc(C)[n+](C)c3ccc2n1C`: the growth is 44.4% (inactive).

Turning to `Cc1cc(NC(=O)c2ccccc2)c(Cl)cc1N`, the growth is 106% (inactive).

For `Oc1ccc(CCC2CCNc3ccccc32)cc1` (stereo not given), the growth was 49.3% (inactive).

Take `CCOC(=O)/C(C)=C\c1ccc(OC)c(OC)c1`: the growth is 93.6% (inactive).

On to `CN(C)c1ccc2c(N(C)C)cc(N(C)C)nc2c1`, for which the growth was 69.8% (inactive).

Take `CC(CC(CCC(=O)O)(c1ccccc1)c1ccccc1)N(C)C` (stereo not given): the growth was 102% (inactive).

For the molecule `O=Cc1ccc(F)cc1`, the growth is 103% (inactive).

Take `Cc1cc(Cl)cc(Cc2cc(Cl)cc(C)c2O)c1O`: the growth is -33% (active).

On to `CCOC(=O)C(C#N)=C1CCN(C)CC1`, for which the growth was 97.9% (inactive).

Take `C[C@H](CCC[C@H](C)OS(=O)(=O)c1ccccc1)OS(=O)(=O)c1ccccc1`: the growth was 131% (inactive).

In the case of `CCCCCC/C=C\CCCCCCCCCc1cc(O)cc(OC)c1O`, the growth was -45% (active).

For `O=C1C=Cc2ccccc2/C1=C/c1[nH]c(=O)[nH]c1O`, the growth is 45.9% (inactive).

Regarding `Cc1ccc2nc(N)nnc2c1`, the growth is 71.9% (inactive).

As to `CN(C)c1ccc(O)c2c1CC1CC3C(N(C)C)C(=O)C(C(N)=O)=C(O)C3(O)C(=O)C1=C2O` (stereo not given), the growth was 21.7% (inactive).

For `COc1ccc(Nc2cc(Cl)ccc2C(=O)O)cn1`, the growth is 101% (inactive).

Regarding `CCCC(OC(C)=O)c1ccc2c(c1)OCO2` (stereo not given), the growth was 104% (inactive).

With `CCCCCCCCCCCCCC/C=C\C(CC(=O)O)C(=O)O` (stereo not given), the growth is 106% (inactive).

For `CC(=O)/C(C)=N\OC(=O)Nc1ccccc1`, the growth is 92.9% (inactive).

As to `CCCC(=O)CC(=O)c1ccccc1`, the growth is 95.6% (inactive).

`C/C(=N\O)c1ccccn1`: the growth was 95.4% (inactive).

In the case of `CC1(c2ccccc2)CO1` (stereo not given), the growth was 95.7% (inactive).

For the molecule `Nc1ccn(C2CC(N)C(CO)O2)c(=O)n1` (stereo not given), the growth is 95.7% (inactive).

In the case of `CCN(C(=O)Nc1ccccc1Cl)c1ccccc1`, the growth was 101% (inactive).

Turning to `CN1CCN(C(=S)S)CC1`, the growth is 104% (inactive).

In the case of `COC(=O)c1cccc([N+](=O)[O-])c1`, the growth is 95.1% (inactive).

In the case of `CCCCNc1ccc(-c2ccc(NCCCC)cc2)cc1`, the growth is 97.7% (inactive).

Turning to `N=C(N)c1nn(C2OC(CO)C(O)C2O)c2nc[nH]c(=O)c12` (stereo not given), the growth was -23.5% (active).

For the molecule `Cc1ccc(S(=O)(=O)NC(=O)NCCSSCCNC(=O)NS(=O)(=O)c2ccc(C)cc2)cc1`, the growth was 92.2% (inactive).

Consider `CC(=O)Oc1c(Cl)cccc1-c1ccccc1`, for which the growth is 94.8% (inactive).

For the molecule `S=c1nc(-c2ccccn2)c(-c2ccccn2)n[nH]1`, the growth was 66.2% (inactive).

`C=C1C(=O)C2CCC1C2` (stereo not given): the growth is 102% (inactive).

`CCOc1ccc2c(c1)c(C)cc(C)[n+]2CC`: the growth is 54.2% (inactive).

In the case of `CC(CCC#N)(CCC#N)C(=O)c1ccccc1`, the growth was 61% (inactive).

With `O=S(=O)(O)c1cccc2cccnc12`, the growth was 102% (inactive).
